In PubChem BioAssay (NCI):
Compounds without any hit were thinned out: in the full panel of roughly 83,000, 20% have a hit.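 Single-concentration screen, 48 h exposure, 96-well plates. Endpoint: percent growth. Below 10 = active.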 The source made the active and inactive calls.

Columns and labels:
Assay in all cases: NCI-60 one-dose screen, 48 h (100 = growth as untreated, 0 = no growth, -100 = all killed)
Conditions in all cases: 10 µM unless noted
HCT-15 colon = tested on: HCT-15 colon
HT29 colon = tested on: HT29 colon
SNB-75 CNS = tested on: SNB-75 CNS
SNB-19 CNS = tested on: SNB-19 CNS
U251 CNS = tested on: U251 CNS
PC-3 prostate = tested on: PC-3 prostate
SK-MEL-5 melanoma = tested on: SK-MEL-5 melanoma
UACC-62 melanoma = tested on: UACC-62 melanoma
LOX IMVI melanoma = tested on: LOX IMVI melanoma
SK-MEL-28 melanoma = tested on: SK-MEL-28 melanoma

Measured: growth

Cn1cnc2c(F)c(Nc3ccc(Br)cc3F)c(C(=O)NOCCO)cc21
active: HT29 colon 6.34% | UACC-62 melanoma -8.58%
inactive: HCT-15 colon 62% | SNB-75 CNS 86.1% | SNB-19 CNS 51.3% | U251 CNS 51.5% | PC-3 prostate 93% | SK-MEL-5 melanoma 45.5% | LOX IMVI melanoma 29.6%

CCCCCCCC(=O)SCC/C=C/[C@@H]1CC(=O)NCc2nc(co2)C2=N[C@@](C)(CS2)C(=O)N[C@@H](C(C)C)C(=O)O1
active: HCT-15 colon 0.603% | HT29 colon 2.22% | SNB-19 CNS 9.15% | U251 CNS -61.2% | PC-3 prostate 9.75% | SK-MEL-5 melanoma -93.5% | UACC-62 melanoma -68% | LOX IMVI melanoma -97.2%
inactive: SNB-75 CNS 26.1%

COc1cc2nc(Nc3cccc(Cl)c3)nc(N)c2cc1OC
inactive: SNB-75 CNS 94.5% | SNB-19 CNS 106% | U251 CNS 66.4% | PC-3 prostate 53.9% | SK-MEL-5 melanoma 64.5% | UACC-62 melanoma 96.3% | LOX IMVI melanoma 59.8%
active: HCT-15 colon 6.41% | HT29 colon 6.72%

Cc1cn(-c2cc(NC(=O)c3ccc(C)c(Nc4nccc(-c5cnccn5)n4)c3)cc(C(F)(F)F)c2)cn1
inactive: HCT-15 colon 82% | HT29 colon 19.7% | SNB-75 CNS 88.2% | SNB-19 CNS 74.5% | U251 CNS 39.8% | PC-3 prostate 60.3% | SK-MEL-5 melanoma 57.9% | UACC-62 melanoma 26.4% | LOX IMVI melanoma 63.3% | SK-MEL-28 melanoma 31.3%

CO[C@H]1C[C@@H]2CC[C@@H](C)[C@@](O)(O2)C(=O)C(=O)N2CCCC[C@H]2C(=O)O[C@H]([C@H](C)C[C@@H]2CC[C@@H](OCCO)[C@H](OC)C2)CC(=O)[C@H](C)/C=C(\C)[C@@H](O)[C@H](OC)C(=O)[C@H](C)C[C@H](C)\C=C/C=C/C=C/1C
inactive: HCT-15 colon 53.9% | HT29 colon 44.1% | SNB-75 CNS 20.8% | SNB-19 CNS 49.5% | U251 CNS 42.7% | PC-3 prostate 44.3% | SK-MEL-5 melanoma 63.5% | UACC-62 melanoma 40.8% | LOX IMVI melanoma 40.3%

CC(C)c1ccc(/C=N/Nc2nc3ccccc3s2)cc1
inactive: HCT-15 colon 83.9% | HT29 colon 78.8% | SNB-75 CNS 103% | SNB-19 CNS 97.7% | U251 CNS 80.8% | PC-3 prostate 77.9% | SK-MEL-5 melanoma 91.6% | UACC-62 melanoma 87% | LOX IMVI melanoma 89.1%

CCOC(=O)c1sc(NC(=O)COc2ccc(/C=C3\Cc4ccc(Cl)cc4C3=O)cc2)nc1C
inactive: HCT-15 colon 120% | HT29 colon 116% | SNB-75 CNS 95.8% | SNB-19 CNS 102% | U251 CNS 99.2% | PC-3 prostate 97% | SK-MEL-5 melanoma 106% | UACC-62 melanoma 93.4% | LOX IMVI melanoma 97.9%

Cc1nc(N)sc1-c1ccnc(Nc2ccc(N3CCOCC3)cc2)n1
active: SNB-75 CNS -11%
inactive: HCT-15 colon 44.7% | HT29 colon 25.5% | SNB-19 CNS 29.9% | U251 CNS 27.9% | PC-3 prostate 38.3% | SK-MEL-5 melanoma 70.8% | UACC-62 melanoma 41.6% | LOX IMVI melanoma 29.6% | SK-MEL-28 melanoma 61.5%

COc1c(C(NC(=O)c2ccccc2)c2sccc2C)cc(Cl)c2cccnc12 (configuration not stated)
inactive: HCT-15 colon 101% | HT29 colon 94.1% | SNB-75 CNS 88.4% | SNB-19 CNS 118% | U251 CNS 88.6% | PC-3 prostate 83.2% | SK-MEL-5 melanoma 98.4% | UACC-62 melanoma 93% | LOX IMVI melanoma 98.1%

CCc1ccc(C2=C(O)C(=O)C(c3ccc(CC)cc3)=C(O)C2=O)cc1
active: HCT-15 colon 6.42% | HT29 colon 0.54% | SNB-75 CNS -16.9% | SNB-19 CNS 8.83% | U251 CNS 1.63% | PC-3 prostate 6.64% | SK-MEL-5 melanoma -58.7% | UACC-62 melanoma -44.1% | LOX IMVI melanoma 4.72% | SK-MEL-28 melanoma -19.2%

CCc1cc2c(cc1N1CCC(N3CCOCC3)CC1)C(C)(C)c1[nH]c3cc(C#N)ccc3c1C2=O
active: HCT-15 colon 7.91% | HT29 colon -58% | SNB-75 CNS -90.3% | U251 CNS -19.5% | PC-3 prostate 4.07% | UACC-62 melanoma -16.4% | LOX IMVI melanoma -16.2% | SK-MEL-28 melanoma -27.2%
inactive: SNB-19 CNS 20.2% | SK-MEL-5 melanoma 10.2%

COc1ccc(/C(C)=C(\c2ccc(Cl)cc2)c2ccc(OCCN3CCCCCC3)cc2)cc1
active: HT29 colon 8.63%
inactive: HCT-15 colon 26.6% | SNB-75 CNS 74.4% | SNB-19 CNS 64.7% | U251 CNS 42.3% | PC-3 prostate 45.3% | SK-MEL-5 melanoma 48.3% | UACC-62 melanoma 67.8% | LOX IMVI melanoma 35.8%

Cc1cc(Nc2ncc(Cl)c(Nc3ccccc3S(=O)(=O)C(C)C)n2)c(OC(C)C)cc1C1CCNCC1
active: HCT-15 colon -86.4% | HT29 colon -88.1% | SNB-75 CNS -98.1% | SNB-19 CNS -94.9% | U251 CNS -100% | PC-3 prostate -92.2% | SK-MEL-5 melanoma -98.9% | UACC-62 melanoma -95.1% | LOX IMVI melanoma -90.7%

Cc1cn(-c2cc(NC(=O)c3ccc(C)c(Nc4nccc(-c5cccnc5)n4)c3)cc(C(F)(F)F)c2)cn1
active: SK-MEL-5 melanoma -22.5% | UACC-62 melanoma 9.88%
inactive: HCT-15 colon 22.8% | HT29 colon 17.4% | SNB-75 CNS 55.7% | SNB-19 CNS 69.9% | U251 CNS 37.5% | PC-3 prostate 26% | LOX IMVI melanoma 44.1%

Cc1ccc(N=C2CSc3nnc(-c4csc5c4CCCC5)n3N2)cc1
active: HT29 colon 7.38%
inactive: HCT-15 colon 22.9% | SNB-75 CNS 56.9% | SNB-19 CNS 35.7% | U251 CNS 23% | PC-3 prostate 27.9% | SK-MEL-5 melanoma 19% | UACC-62 melanoma 40.2% | LOX IMVI melanoma 46.3%

Cc1cc(-c2cc(O)ccc2Cl)cc2nnc(Nc3ccc(OCCN4CCCC4)cc3)nc12
active: HCT-15 colon -78.5% | HT29 colon -57.1% | SNB-75 CNS -90.8% | SNB-19 CNS -64.4% | U251 CNS -74.5% | PC-3 prostate -80.5% | SK-MEL-5 melanoma -84.9% | UACC-62 melanoma -77.7% | LOX IMVI melanoma -63.9%

Cc1cc(NCC(=O)Nc2ccc(-c3nc4ccccc4s3)cc2)no1
active: LOX IMVI melanoma -42.7%
inactive: HCT-15 colon 90.7% | HT29 colon 105% | SNB-75 CNS 111% | SNB-19 CNS 96.5% | U251 CNS 88.1% | PC-3 prostate 96.6% | SK-MEL-5 melanoma 87.7% | UACC-62 melanoma 86.5%

C#Cc1cccc(Nc2ncnc3cc(OCCOC)c(OCCOC)cc23)c1
inactive: HCT-15 colon 39.3% | HT29 colon 53.2% | SNB-75 CNS 71.6% | SNB-19 CNS 79.8% | U251 CNS 68.8% | PC-3 prostate 73.4% | SK-MEL-5 melanoma 77.1% | UACC-62 melanoma 50.9% | LOX IMVI melanoma 47.2%

COc1ccc(C(=O)c2cc(OC)c(OC)c(OC)c2)cc1/C=C/C(=O)c1ccc(F)cc1
inactive: HCT-15 colon 23.9% | HT29 colon 13.6% | SNB-75 CNS 58.7% | SNB-19 CNS 71.3% | U251 CNS 34.1% | PC-3 prostate 76.7% | SK-MEL-5 melanoma 57% | UACC-62 melanoma 45.5%
active: LOX IMVI melanoma -56.5%

CC(C)c1cc(CNc2nc(Nc3cc(C4CC4)[nH]n3)cc(N3CCN(C)CC3)n2)on1
active: HCT-15 colon 6.83% | HT29 colon 0.12% | SNB-75 CNS -64.2% | U251 CNS 1.02% | PC-3 prostate 4.54% | SK-MEL-5 melanoma -24.2% | UACC-62 melanoma -63.5% | LOX IMVI melanoma -58.4%
inactive: SNB-19 CNS 13.4%

Nc1c2c(c(O)c3c1=C(CO)C=N3)=NCCS2=O (configuration not stated)
active: HCT-15 colon 4.65% | HT29 colon -27.4% | SNB-75 CNS -45.3% | SNB-19 CNS -93.6% | U251 CNS -89.8% | PC-3 prostate 8% | SK-MEL-5 melanoma -100% | UACC-62 melanoma -56.4% | LOX IMVI melanoma -93.4%

C=CC[n+]1c(/C=C2\Sc3ccccc3N2C)sc(-c2ccccc2)c1-c1ccccc1
inactive: HCT-15 colon 26.2% | SNB-75 CNS 12% | SNB-19 CNS 26.8% | U251 CNS 15.1% | PC-3 prostate 17.9% | UACC-62 melanoma 13.8% | LOX IMVI melanoma 10.9%
active: HT29 colon 6.28% | SK-MEL-5 melanoma -97.8%

Clc1ccc(C(Cn2ccnc2)OCc2ccsc2Cl)c(Cl)c1 (configuration not stated)
inactive: HCT-15 colon 42.5% | HT29 colon 30% | SNB-75 CNS 56.4% | SNB-19 CNS 68.4% | U251 CNS 54.7% | PC-3 prostate 31.1% | SK-MEL-5 melanoma 31.2% | UACC-62 melanoma 41.9% | LOX IMVI melanoma 43.7%

COc1cc2cc(NCc3ccc(Cl)cc3)nc(C)c2cc1OC
inactive: HCT-15 colon 47% | HT29 colon 10% | SNB-75 CNS 96.3% | SNB-19 CNS 42.6% | U251 CNS 30.9% | PC-3 prostate 37.9% | SK-MEL-5 melanoma 31.3% | SK-MEL-28 melanoma 29.9%
active: UACC-62 melanoma 8.46% | LOX IMVI melanoma 5.76%

C=CC(=O)N(C)[C@H]1C[C@H]2OC(C)(C1OC)n1c3ccccc3c3c4c(c5c6ccccc6n2c5c31)C(=O)NC4 (some centres not stated)
inactive: PC-3 prostate 17.5%
active: HCT-15 colon -46.5% | HT29 colon 3.17% | SNB-75 CNS -16.8% | SNB-19 CNS -1.51% | U251 CNS -35.8% | SK-MEL-5 melanoma -94.3% | UACC-62 melanoma -28.1% | LOX IMVI melanoma -55.6%

NC(=O)c1n[nH]n2c1nc(=O)c1c3c(sc12)CCCC3
inactive: HCT-15 colon 107% | HT29 colon 106% | SNB-75 CNS 102% | SNB-19 CNS 104% | U251 CNS 97% | PC-3 prostate 85.3% | UACC-62 melanoma 103% | LOX IMVI melanoma 99.3%
active: SK-MEL-5 melanoma -31.5%

CCN1/C(=C/C=C/c2n(-c3ccccc3)c3ccc(-c4nc5ccccc5s4)cc3[n+]2CC)N(c2ccccc2)c2ccc(-c3nc4ccccc4s3)cc21
active: U251 CNS 4.79% | SK-MEL-5 melanoma -59.2% | LOX IMVI melanoma 1.77%
inactive: HCT-15 colon 14.9% | HT29 colon 10.8% | SNB-75 CNS 18.6% | SNB-19 CNS 24.7% | PC-3 prostate 16.2% | UACC-62 melanoma 30.5%

CC1(/C=N/NC(N)=S)NC(=O)NC1=O (configuration not stated)
inactive: HCT-15 colon 104% | HT29 colon 93.3% | SNB-75 CNS 90.6% | SNB-19 CNS 108% | U251 CNS 94.5% | PC-3 prostate 93% | SK-MEL-5 melanoma 100% | UACC-62 melanoma 95.6% | LOX IMVI melanoma 101%
